Data from PubChem BioAssay (EPA / NIEHS).
“And” between values parts separate entries of the source, which are not always exact repeats. Identical values can stand only once. Some structures have more than one record in an assay (separate samples or runs), and their calls can disagree. The source made the active and inactive calls. How the source made its calls: active means hit-call score of the fitted dose curve at least 0.9, where 1 is the maximum; inactive means score below 0.9.

Read-out: Monokine induced gamma interferon (MIG), CXCL9 (gene 4283)
Test: BSK_KF3CT_MIG: BioMAP Diversity Plus: KF3CT Assay for Monokine induced gamma interferon (MIG) Biomarker Activity (AID 2284248)
Conditions: primary human keratinocytes with fibroblasts
Summary of the method: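 Human keratinocyte plus foreskin fibroblast primary co-culture dosed with test chemical for 24 h; MIG level measured by ELISA and fitted in the positive direction against DMSO as baseline.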

Structure (SMILES)	outcome	AC50
C=CC(=O)OCCC(F)(F)C(F)(F)C(F)(F)C(F)(F)F	inactive	
OCC(F)(F)C(F)(F)C(F)(F)C(F)(F)C(F)(F)C(F)(F)CO	inactive	
NCC(F)(F)C(F)(F)C(F)(F)C(F)(F)C(F)(F)C(F)(F)C(F)(F)C(F)(F)F	inactive	
O=S(=O)(OCC(F)(F)F)C(F)(F)C(F)(F)C(F)(F)C(F)(F)F	inactive	
O=S(=O)(O)CCC(F)(F)C(F)(F)C(F)(F)C(F)(F)F	inactive	
O=C(O)C(F)(F)C(F)(F)C(F)(F)OC(F)(C(F)(F)F)C(F)(F)F	inactive	
O=C(F)C1(F)C(F)(F)C(F)(F)C(F)(F)C(F)(F)C1(F)F	inactive	
CNS(=O)(=O)C(F)(F)C(F)(F)C(F)(F)C(F)(F)C(F)(F)C(F)(F)C(F)(F)C(F)(F)F	inactive	
NS(=O)(=O)C(F)(F)C(F)(F)C(F)(F)C(F)(F)C(F)(F)C(F)(F)F	inactive	
O=C(O)C(F)(F)C(F)(F)C(F)(F)OC(F)(F)F	inactive	
COC(F)(C(F)F)C(F)(F)F (stereo not given)	inactive	
CCOC(=O)CC(=O)C(F)(F)C(F)(F)F	inactive	
CN(C(=O)C(F)(F)C(F)(F)C(F)(F)F)[Si](C)(C)C	inactive	
CCN=C1C=CC(=C(c2ccc(N(CC)CC)cc2)c2ccc(N(CC)CC)cc2)c2ccccc21		2.63 µM (active) and 2.31 µM (active)
NC(=O)C(F)(F)C(F)(F)C(F)(F)C(F)F	inactive	
O=S(=O)(Cl)C(F)(F)C(F)(F)C(F)(F)C(F)(F)C(F)(F)C(F)(F)C(F)(F)C(F)(F)F	inactive	
O=C(O)C(F)(F)C(F)(F)C(F)(F)C(F)(F)C(F)(F)C(F)(F)C(F)F	inactive	
O=C(O)CCC(F)(F)C(F)(F)C(F)(F)C(F)(F)C(F)(F)C(F)(F)C(F)(F)F	inactive	
CCN(CCO)S(=O)(=O)C(F)(F)C(F)(F)C(F)(F)C(F)(F)C(F)(F)C(F)(F)C(F)(F)C(F)(F)F		22.7 µM (active) and 31.6 µM (active)
O=C(O)C(F)(F)C(F)(F)C(F)(F)C(=O)O	inactive	

Read-out: Vascular cell adhesion molecule 1 (VCAM1), VCAM1 (gene 7412)
Test: BSK_BF4T_VCAM1: BioMAP Diversity Plus: BF4T Assay for Vascular cell adhesion molecule 1 (VCAM1) Biomarker Activity (AID 2284249)
Conditions: primary human bronchial epithelial cells with fibroblasts
Summary of the method: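 Cell-surface VCAM-1 quantified by ELISA after 24 h chemical exposure of human bronchial epithelial/dermal fibroblast co-cultures, with SRB staining in parallel wells for cytotoxicity; DMSO baseline, positive-direction fitting.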

Structure (SMILES)	outcome	AC50
C=CC(=O)OCCC(F)(F)C(F)(F)C(F)(F)C(F)(F)F	inactive	
OCC(F)(F)C(F)(F)C(F)(F)C(F)(F)C(F)(F)C(F)(F)CO	inactive	
NCC(F)(F)C(F)(F)C(F)(F)C(F)(F)C(F)(F)C(F)(F)C(F)(F)C(F)(F)F	inactive	
O=S(=O)(OCC(F)(F)F)C(F)(F)C(F)(F)C(F)(F)C(F)(F)F	inactive	
O=S(=O)(O)CCC(F)(F)C(F)(F)C(F)(F)C(F)(F)F	inactive	
O=C(O)C(F)(F)C(F)(F)C(F)(F)OC(F)(C(F)(F)F)C(F)(F)F	inactive	
O=C(F)C1(F)C(F)(F)C(F)(F)C(F)(F)C(F)(F)C1(F)F	inactive	
CNS(=O)(=O)C(F)(F)C(F)(F)C(F)(F)C(F)(F)C(F)(F)C(F)(F)C(F)(F)C(F)(F)F	inactive	
NS(=O)(=O)C(F)(F)C(F)(F)C(F)(F)C(F)(F)C(F)(F)C(F)(F)F		19.8 µM (active) and 21.1 µM (active)
O=C(O)C(F)(F)C(F)(F)C(F)(F)OC(F)(F)F	inactive	
COC(F)(C(F)F)C(F)(F)F (stereo not given)	inactive	
CCOC(=O)CC(=O)C(F)(F)C(F)(F)F	inactive	
CN(C(=O)C(F)(F)C(F)(F)C(F)(F)F)[Si](C)(C)C	inactive	
NC(=O)C(F)(F)C(F)(F)C(F)(F)C(F)F	inactive	
O=S(=O)(Cl)C(F)(F)C(F)(F)C(F)(F)C(F)(F)C(F)(F)C(F)(F)C(F)(F)C(F)(F)F	inactive	30 µM (active)
O=C(O)C(F)(F)C(F)(F)C(F)(F)C(F)(F)C(F)(F)C(F)(F)C(F)F	inactive	
O=C(O)CCC(F)(F)C(F)(F)C(F)(F)C(F)(F)C(F)(F)C(F)(F)C(F)(F)F	inactive	
CCN(CCO)S(=O)(=O)C(F)(F)C(F)(F)C(F)(F)C(F)(F)C(F)(F)C(F)(F)C(F)(F)C(F)(F)F	inactive	
O=C(O)C(F)(F)C(F)(F)C(F)(F)C(=O)O	inactive	
